The results in this text go back to PubChem BioAssay AID990 (National Center for Advancing Translational Sciences (NCATS), 2007).

The source made the active and inactive calls.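 The calls were made as follows: active = compound that made reporter-free parental cells show up as glowing objects under laser imaging, so likely a fluorescent false positive; inactive = the rest.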

The assay can be described thus: Parental Cell Counter Screen Assay for Epigenetic Modulators. To be noted: parental c127i cells, compound fluorescence imaging, 30 h. An excerpt:
NIH Molecular Libraries Screening Centers Network [MLSCN] NIH Chemical Genomics Center [NCGC] MLSCN Grant: 1 X01 MH079860-01 Assay Provider: Elisabeth D. Martinez, University of Texas SW Medical Center NCGC Assay Overview: This assay is a counter screen for the Locus Derepression (LDR) assay (PubChem AID 597). The LDR assay detects the derepression of a GFP reporter that is stably integrated in a region of the genome of murine c127i mammary cells that is presumably silenced. Compounds that cause derepression of the locus to express GFP are identified by enumerating GFP positive cells using a laser-scanning microplate cytometer. […] Compounds active in the parental c127i cells are likely fluorescent.
NCGC Assay Protocol Summary: Two hundred and fifty cells in 5 uL per well were dispensed into black, clear-bottom 1536-well plates. Twenty-three nL compound was transferred to the assay plate and cells were incubated 30 hours at 37 C. Medium was removed, cells were washed two times with PBS, and fluorescent cells were enumerated as objects between the sizes of 20 to 120 um width and depth using a laser-scanning microplate imager (Acumen Explorer Ex3, TTP Labtech).

For the compound `CN1CSC(=S)N(C)C1`, the result was inactive.
